# According to the supplement of paper PMC6411743:
# ± gives the standard deviation of the averaged measurements. Of roughly 5,400 targets only a part is listed; those with the largest changes were picked by preference.
# Molecular target: T1, UniProt O00255|O00255-2|O00255-3
# T1 sequence (whole entry): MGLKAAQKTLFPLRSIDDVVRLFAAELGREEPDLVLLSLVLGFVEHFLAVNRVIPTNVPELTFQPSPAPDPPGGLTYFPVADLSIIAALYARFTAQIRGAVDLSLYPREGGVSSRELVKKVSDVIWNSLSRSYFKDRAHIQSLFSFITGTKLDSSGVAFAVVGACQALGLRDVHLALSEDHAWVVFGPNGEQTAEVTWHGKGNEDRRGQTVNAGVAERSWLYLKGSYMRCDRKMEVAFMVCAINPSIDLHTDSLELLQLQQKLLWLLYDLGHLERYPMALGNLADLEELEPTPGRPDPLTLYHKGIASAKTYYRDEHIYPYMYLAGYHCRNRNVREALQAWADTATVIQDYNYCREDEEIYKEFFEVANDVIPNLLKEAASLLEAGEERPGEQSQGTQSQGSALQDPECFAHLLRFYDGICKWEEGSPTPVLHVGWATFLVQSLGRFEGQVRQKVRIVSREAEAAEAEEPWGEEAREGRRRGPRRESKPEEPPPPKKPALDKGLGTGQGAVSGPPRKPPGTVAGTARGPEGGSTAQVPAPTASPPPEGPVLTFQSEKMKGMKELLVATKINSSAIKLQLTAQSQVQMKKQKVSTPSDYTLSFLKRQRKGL
# Assay: NP40-soluble protein abundance relative to vehicle (solubility fold change) (ratio); higher = more soluble protein in presence of GTP
# Protocol: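 Solubility proteome profiling in Jurkat crude lysate. Lysate was treated with Mg-GTP (0.1-10 mM) for 10 min at room temperature and 3 min at 37 °C, then solubilised with 0.8% NP40 and benzonase, followed by ultracentrifugation. Proteins were quantified by TMT10 LC-MS/MS; the value is the NP40-soluble abundance relative to the NP40-processed vehicle, from 3 independent experiments.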
smiles,measurement,setting,value
Nc1nc2c(ncn2[C@@H]2O[C@H](COP(=O)(O)OP(=O)(O)OP(=O)(O)O)[C@@H](O)[C@H]2O)c(=O)[nH]1 [guanosine triphosphate],NP40-soluble protein abundance,concentration: 0.1mM,1.05 ± 0.044
same,NP40-soluble protein abundance,concentration: 0.5mM,1.04 ± 0.043
same,NP40-soluble protein abundance,concentration: 1mM,1.04 ± 0.065
same,NP40-soluble protein abundance,concentration: 2mM,1.07 ± 0.023
same,NP40-soluble protein abundance,concentration: 4mM,1.16 ± 0.069
same,NP40-soluble protein abundance,concentration: 6mM,1.14 ± 0.025
same,NP40-soluble protein abundance,concentration: 8mM,1.2 ± 0.016
same,NP40-soluble protein abundance,concentration: 10mM,1.21 ± 0.023
